± gives the standard deviation of the averaged measurements.
Legend:
Settings in all cases: concentration: 10 µM; 24 h
HCC1569 [1] = experiment: cell number relative to DMSO (% of DMSO); higher = more cells (less growth inhibition / toxicity)
Summary of the method: (§1)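 After 24 h at 37 °C with compounds at 10 µM, in triplicate, HCC1569 and TDF cells were fixed with 3.7% formaldehyde. Immunostaining used a rabbit anti-H1.0 antibody and an AlexaFluor 647 secondary, with DAPI, and six fields per well were imaged at ×10. H1.0 nuclear intensity or cell number is presented as percent of the plate control, from the median of replicates, with HCC1569 values smoothed for positional effects.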

TDF [2] = experiment: as above
Summary of the method: as §1

TDF [3] = experiment: H1.0 immunofluorescence intensity relative to DMSO (% of DMSO); higher = stronger H1.0 induction, active = 120 or more
Summary of the method: as §1

HCC1569 [4] = experiment: H1.0 immunofluorescence intensity relative to DMSO (% of DMSO); higher = stronger H1.0 induction, active = 140 or more
Summary of the method: as §1
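Throughout, for H1.0 immunofluorescence intensity relative to DMSO: TDF is a line of transformed human dermal fibroblasts of mesenchymal origin.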
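Throughout, for cell number relative to DMSO: TDF denotes transformed human dermal fibroblasts of mesenchymal origin.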

Compound	cell number (HCC1569 [1])	cell number (TDF [2])	H1.0 immunofluorescence intensity (TDF [3])	H1.0 immunofluorescence intensity (HCC1569 [4])
CC(C)NCC(O)COc1ccc(CCOCC2CC2)cc1.Cl (centres undefined) [Betaxolol.HCl]	103	98	90.4 (inactive)	102 (inactive)
O=C(O)c1cc([N+](=O)[O-])ccc1NCCCc1ccccc1 [5-Nitro-2-(3-phenylpropylamino)benzoic acid]	105	102	91 (inactive)	88.1 (inactive)
COc1cc2c(c(OC)c1OC)-c1ccc(OC)c(=O)cc1C(NC=O)CC2 (centres undefined) [N-Formyl-Deacetylcolchicine]	98.9	92.9	91.7 (inactive)	81.9 (inactive)
COc1ccc(CC2c3cc(OC)c(OC)cc3CC[N+]2(C)CCC(=O)OCCCCCOC(=O)CC[N+]2(C)CCc3cc(OC)c(OC)cc3C2Cc2ccc(OC)c(OC)c2)cc1OC.O=S(=O)([O-])c1ccccc1.O=S(=O)([O-])c1ccccc1 (centres undefined) [Atracurium besylate]	98.9	103	94.5 (inactive)	110 (inactive)
CCCCCCCCCCCC=CCCCCCC(=O)O [7(E)-Nonadecenoic acid]	98.7	104	96.9 (inactive)	94.3 (inactive)
CCC1OC(=O)C(C)C(OC2CC(C)(OC)C(O)C(C)O2)C(C)C(OC2OC(C)CC(N(C)C)C2O)C(C)(O)CC(C)CN(C)C(C)C(O)C1(C)O (centres undefined) [Azithromycin]	106	109	91.2 (inactive)	105 (inactive)
CSc1nc2ccc3nc(NC(=O)C(c4ccccc4)c4ccccc4)sc3c2s1	103	121	99.4 (inactive)	94 (inactive)
CC(=O)OC1(C(C)=O)CCC2C3CC(C)C4=CC(=O)CCC4(C)C3CCC21C (centres undefined) [Medroxyprogesterone 17-Acetate]	105	112	102 (inactive)	89.3 (inactive)
COc1c2ccoc2cc2oc(=O)ccc12 [Bergapten]	97.8	94	102 (inactive)	99.9 (inactive)
N#Cc1c(O)c2c(-c3ccc(-c4ccccc4O)cc3)csc2[nH]c1=O	102	92.5	98.8 (inactive)	96.3 (inactive)
COc1ccc(-n2[nH]c3c(cnc4ccccc43)c2=O)cc1 [2-(4-methoxyphenyl)-1H-pyrazolo[4,3-c]quinolin-3(2H)-one]	103	87.8	98.5 (inactive)	93.6 (inactive)
COc1ccc2cc3[n+](cc2c1OC)CCc1cc2c(cc1-3)OCO2.Cl	99.4	77.9	97.4 (inactive)	101 (inactive)
CCOc1nc2cccc(C(=O)O)c2n1Cc1ccc(-c2ccccc2-c2nc(=O)o[nH]2)cc1	79.7	101	103 (inactive)	137 (inactive)
O=c1[nH]c2cc([N+](=O)[O-])c([N+](=O)[O-])cc2[nH]c1=O	105	111	91.9 (inactive)	91.4 (inactive)
CC(C=CC1=C(C)CCCC1(C)C)=CC=CC(C)=CC(=O)O [9-cis Retinoic acid]	105 ± 4.8	106 ± 5.2	87.8 (inactive)	116 (inactive)
COc1ccnc(CS(=O)c2nc3ccc(OC(F)F)cc3[nH]2)c1OC (centres undefined) [Pantoprazole]	100	105	102 (inactive)	103 (inactive)
N[C@@H](CC(=O)O)C(=O)O [L-Aspartic acid]	104	108	88.5 (inactive)	93.2 (inactive)
CC(C)(Oc1ccc(CCNC(=O)c2ccc(Cl)cc2)cc1)C(=O)O [Bezafibrate]	98.4	105	97.9 (inactive)	105 (inactive)
O=C(NCc1ccc2c(c1)OCO2)c1c(Cl)cccc1Cl [N-(1,3-benzodioxol-5-ylmethyl)-2,6-dichlorobenzamide]	97.3	103	97 (inactive)	105 (inactive)
O=C1NC(=O)c2c1c1c3ccccc3[nH]c1n1cncc21 [Isogranulatimide]	87.7	96.4	90 (inactive)	134 (inactive)
COc1cc(OC)c2cc(-c3ccncc3)cnc2c1.Cl.Cl [5,7-dimethoxy-3-(4-pyridinyl)quinoline dihydrochloride]	105	102	92.4 (inactive)	105 (inactive)

From the supplement of paper PMC7156485
